Laboratory results as given in PubChem BioAssay (Tox21).
Records with an inconclusive call do not appear. The source made the active and inactive calls. Unless noted, the call rests on the fitted dose curve; in most records, active means well fitted curve in the direction sought with a large enough effect in the repeat runs; inconclusive means weak or mixed curves; inactive means no such curve, though single readings can be large; an effect the other way counts as inactive or inconclusive.

Experiments:
[1] = qHTS assay to identify small molecule agonists of the vitamin D receptor (VDR) signaling pathway - cell viability counter screen (AID 743224); further: nearly all actives have a fitted effect of over 50% in size
Outline: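 Counter screen for cytotoxicity: VDR-bla cells at 2,000 cells/well, 16 h compound exposure, then CellTiter-Glo luminescence after the beta-lactamase measurement.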

[2] = qHTS assay to identify small molecule antagonists of the vitamin D receptor (VDR) signaling pathway - cell viability counter screen (AID 743225); further: nearly all actives have a fitted effect of over 50% in size
Outline: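 Cytotoxicity counter screen read by CellTiter-Glo luminescence (30 min, room temperature) in the same wells as the VDR-bla antagonist readout. HEK 293T VDR-UAS-bla cells had 16 h at 37C with compound and 3 nM (final) 1-alpha,25-dihydroxyvitamin D3, then 2 h with FRET substrate.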

[3] = qHTS assay to identify small molecule agonists of the NFkB signaling pathway (AID 1159509; active means well fitted curve in the direction sought with a large enough effect in the signal ratio in the repeat runs, not every such curve was filed as active; the % refers to the signal ratio)
Outline: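 Readout: FRET fluorescence, 405 nm excitation, 460/530 nm emission; beta-lactamase expression disrupts FRET. Cells: ME-180 stably carrying NF-kB-driven bla reporter. Compound exposure 5 hr, 37 C, 5% CO2.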

[4] = qHTS assay to identify small molecule agonists of the NFkB signaling pathway - cell viability counter screen (AID 1159515; calls by dose curve; further: nearly all actives have a fitted effect of over 55% in size)
Outline: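 Counter screen run alongside the NFkB-bla agonist assay: ME-180 reporter cells exposed to compounds for 5 hr, then lysed with CellTiter-Glo in the same wells. Luminescence, read after 30 min, reflects viable cells.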

[5] = qHTS assay to identify small molecule agonists of the endoplasmic reticulum stress response signaling pathway (AID 1159516; active means well fitted activation curve with a large enough effect in the signal ratio in the repeat runs, not every such curve was filed as active; the % refers to the signal ratio)
Outline: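 For this screen, HeLa cells stably carrying beta-lactamase under the ER stress response element received test compounds, positive controls or DMSO for 5 hr at 37 C; B/G FRET substrate was then added and dual-wavelength emission recorded.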

[6] = qHTS assay to identify small molecule agonists of the endoplasmic reticulum stress response signaling pathway - cell viability counter screen (AID 1159517; calls by dose curve; further: nearly all actives have a fitted effect of over 50% in size)
Outline: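 Cytotoxicity of test compounds toward ESRE-bla HeLa cells was assessed after 5 hr exposure. The luminescent CellTiter-Glo signal was measured 30 min after reagent addition.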

[7] = target: Nuclear receptor ROR-gamma (Homo sapiens) (UniProt P51449); experiment: qHTS assay to identify small molecule antagonists of the retinoid-related orphan receptor gamma (ROR-gamma) signaling pathway (AID 1159521; further: top concentration of the series differs between compounds; nearly all actives have a fitted effect of over 50% in size)
Outline: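 Antagonist read-out: drop in luminescence (ONE-Glo) from an RORE-LUC reporter in CHO cells with doxycycline-inducible ROR-gamma; 2 hr compound pretreatment, 1 uM doxycycline, 16 hr incubation at 37 C.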

[8] = qHTS assay to identify small molecule agonists of the AP-1 signaling pathway - cell viability counter screen (AID 1159525; calls by dose curve; further: nearly all actives have a fitted effect of over 55% in size)
Outline: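 Each titration point was normalised to DMSO and tetra n-octyl ammonium bromide controls. The read was Cell Titer Glo luminescence after 30 min at RT, following 5 h compound exposure of ME-180 AP-1-bla cells at 37 °C.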

[9] = qHTS assay to identify small molecule agonists of the AP-1 signaling pathway (AID 1159526; calls by dose curve)
[10] = target: Retinoic acid receptor RXR-alpha (Homo sapiens) (UniProt P19793); experiment: qHTS assay to identify small molecule agonists of the RXR signaling pathway (AID 1159527; calls by dose curve; further: nearly all actives have a fitted effect of over 35% in size)
Sequence of Retinoic acid receptor RXR-alpha (Homo sapiens) (P19793 whole entry, looked up): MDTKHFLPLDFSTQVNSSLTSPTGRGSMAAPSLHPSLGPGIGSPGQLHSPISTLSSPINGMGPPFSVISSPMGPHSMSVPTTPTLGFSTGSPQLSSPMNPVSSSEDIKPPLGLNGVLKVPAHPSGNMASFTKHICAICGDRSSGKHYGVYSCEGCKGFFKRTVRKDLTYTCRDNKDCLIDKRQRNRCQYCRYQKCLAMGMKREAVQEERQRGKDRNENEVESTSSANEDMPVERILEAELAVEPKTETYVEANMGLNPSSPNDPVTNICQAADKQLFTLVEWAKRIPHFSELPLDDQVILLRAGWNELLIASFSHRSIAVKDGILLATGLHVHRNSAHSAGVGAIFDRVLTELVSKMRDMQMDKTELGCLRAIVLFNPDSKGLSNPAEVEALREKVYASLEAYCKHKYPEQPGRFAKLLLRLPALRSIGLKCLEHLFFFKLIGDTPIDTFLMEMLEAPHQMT
Outline: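 Agonist-mode beta-lactamase reporter assay: HEK 293T RXR-alpha-UAS-bla cells treated 16 hr at 37 C with compounds, 9-cis retinoic acid as positive control. LiveBLAzer FRET substrate, 405 nm excitation, 460/530 nm emission.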

[11] = qHTS assay to identify small molecule agonists of the RXR signaling pathway - cell viability counter screen (AID 1159529); further: nearly all actives have a fitted effect of over 50% in size
Outline: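 CellTiter-Glo luminescence gave viability in the wells also read for beta-lactamase. Cells (RXR-alpha-UAS-bla HEK 293T, 2% charcoal-stripped FBS medium) had 5 hr plating, then 16 hr compound exposure at 37 C; tetraoctyl ammonium bromide served as positive control.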

[12] = qHTS assay to identify small molecule antagonists of the retinoid acid receptor (RAR) signaling pathway - cell viability counter screen (AID 1159551); further: nearly all actives have a fitted effect of over 35% in size
Outline: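 Measured by luminescent ATP detection, viability reflects C3RL4 cells treated 6 h at 37 C with test chemicals in the presence of 1 uM (final) retinol.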

[13] = qHTS assay to identify small molecule antagonists of the retinoic acid receptor (RAR) signaling pathway (AID 1159552; further: nearly all actives have a fitted effect of over 50% in size)
Outline: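 Luminescent RARE reporter read-out in C3RL4 cells: 6 hr co-treatment at 37 C of test compounds with retinol at 1 uM final. Cells plated overnight beforehand; luciferase reagent incubated 30 min at room temperature before reading.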

[14] = qHTS assay to identify small molecule agonists of the retinoic acid receptor (RAR) signaling pathway (AID 1159553); conditions: C3RL4 RARE luciferase reporter, agonist, 6 h; activation: at 73.3 µM (top of the series)
Outline: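 6 hr compound exposure (DMSO vehicle) of overnight-plated C3RL4 RARE-luc cells at 37 C; luminescence quantified after 30 min RT with luciferase reagent.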

[15] = qHTS assay to identify small molecule antagonists of the estrogen related receptor (ERR) signaling pathway from Tox21 library - cell viability counter screen (AID 1224834); further: nearly all actives have a fitted effect of over 30% in size
Outline: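 Seeded ERR cells were rested 6 h at 37 C/5% CO2 before compounds, positive and negative controls or DMSO were added. Incubation continued for 17.5 h, and viability was then quantified by CellTiter-Fluor fluorescence.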

[16] = target: Luciferin 4-monooxygenase (Photinus pyralis) (UniProt P08659); experiment: qHTS assay to identify small molecule inhibitors of firefly luciferase (AID 1224835); further: nearly all actives have a fitted effect of over 25% in size
Sequence of Luciferin 4-monooxygenase (Photinus pyralis) (P08659 whole entry, looked up): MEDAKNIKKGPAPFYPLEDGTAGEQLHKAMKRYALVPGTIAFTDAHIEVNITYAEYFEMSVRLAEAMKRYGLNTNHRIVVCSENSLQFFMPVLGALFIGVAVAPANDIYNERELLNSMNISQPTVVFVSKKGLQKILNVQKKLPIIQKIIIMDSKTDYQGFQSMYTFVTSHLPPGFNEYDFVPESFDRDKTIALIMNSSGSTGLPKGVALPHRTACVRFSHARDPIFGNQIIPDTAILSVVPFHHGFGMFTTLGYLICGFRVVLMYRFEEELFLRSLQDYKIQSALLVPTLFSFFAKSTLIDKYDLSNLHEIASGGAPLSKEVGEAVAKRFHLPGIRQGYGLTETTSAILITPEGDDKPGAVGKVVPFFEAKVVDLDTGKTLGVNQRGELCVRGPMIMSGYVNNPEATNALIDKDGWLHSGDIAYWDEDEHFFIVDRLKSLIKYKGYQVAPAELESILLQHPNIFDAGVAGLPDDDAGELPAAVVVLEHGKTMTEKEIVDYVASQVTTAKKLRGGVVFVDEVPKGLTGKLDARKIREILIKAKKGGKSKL
Outline: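 Quantitative HTS format; KM concentrations of both substrates. Purified P. pyralis FLuc activity quantified from luminescence images.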

[17] = qHTS assay to identify small molecule agonists of the constitutive androstane receptor (CAR) signaling pathway - cell viability counter screen (AID 1224836); further: nearly all actives have a fitted effect of over 45% in size
Outline: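 Cell viability multiplexed with the CAR agonist screen: CellTiter-Fluor fluorescence after 23 hr at 37 C. HepG2-CYP2B6-hCAR cells got compounds at 15 concentrations with PK11195 at 0.75 uM final.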

[18] = qHTS assay to identify small molecule antagonists of the constitutive androstane receptor (CAR) signaling pathway - cell viability counter screen (AID 1224837); further: nearly all actives have a fitted effect of over 45% in size
Outline: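 To flag cytotoxic false antagonists, HepG2 hCAR/CYP2B6-2.2kb cells were treated 23 hr with 15-concentration compound series and 50 nM CITCO at 37 C/5% CO2; CellTiter-Fluor fluorescence was the measured end point.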

[19] = target: Nuclear receptor subfamily 1 group I member 3 (Homo sapiens) (UniProt Q14994); experiment: qHTS assay to identify small molecule antagonists of the constitutive androstane receptor (CAR) signaling pathway (AID 1224838);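 further: HepG2 cells stably expressing hCAR with CYP2B6 luciferase reporter stimulated by CITCO; nearly all actives have a fitted effect of over 40% in size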
Sequence of Nuclear receptor subfamily 1 group I member 3 (Homo sapiens) (Q14994 whole entry, looked up): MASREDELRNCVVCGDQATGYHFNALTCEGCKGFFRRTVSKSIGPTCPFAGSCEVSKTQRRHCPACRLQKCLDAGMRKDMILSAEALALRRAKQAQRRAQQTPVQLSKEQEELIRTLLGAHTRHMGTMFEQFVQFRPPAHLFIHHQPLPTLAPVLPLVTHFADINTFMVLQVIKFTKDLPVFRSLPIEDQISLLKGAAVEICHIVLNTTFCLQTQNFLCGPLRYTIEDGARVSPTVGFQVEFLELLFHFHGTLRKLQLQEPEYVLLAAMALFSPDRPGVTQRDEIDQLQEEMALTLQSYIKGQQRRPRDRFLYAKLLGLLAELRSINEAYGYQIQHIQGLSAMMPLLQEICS
Outline: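 Human hepatoma HepG2 cells expressing hCAR and a CYP2B6 promoter (2.2 kb) luciferase construct; compound titration (15 points) with 50 nM CITCO final, 24 h at 37 C/5% CO2; luminescence via ONE-Glo after 30 min at room temperature.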

[20] = qHTS assay to identify small molecule antagonists of the retinoid-related orphan receptor gamma (ROR-gamma) signaling pathway - cell viability counter screen (AID 1159520); further: nearly all actives have a fitted effect of over 50% in size
Outline: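 Tet-on ROR gamma CHO cells (1,000/well) were plated 4 hr, given compounds in DMSO for 2 hr at 37 C, then induced with 1 uM final doxycycline for 16 hr. Viability was read as ATP by CellTiter-Glo luminescence after 30 min.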

Measured: Potency

CC(C)COC(=O)CC(C(=O)OCC(C)C)S(=O)(=O)O (centres undefined)
not listed: [20]
inactive: all other assays above

CO[Si](CCCS)(OC)OC
not listed: [1] | [17] | [19] | [20]
inactive: all other assays above

CCCCC(CC)C(=O)OC(C)C (centres undefined)
not listed: [2] | [19] | [20]
inactive: all other assays above

O=C(c1ccc2c(c1)C(=O)OC2=O)c1ccc2c(c1)C(=O)OC2=O
not listed: [7] | [18] | [19] | [20]
inactive: all other assays above

CCOC(=O)C(C)(C)C
not listed: [7] | [15] | [19]
inactive: all other assays above

Cc1ncc([N+](=O)[O-])n1CC(O)CCl (centres undefined)
not listed: [17] | [18] | [20]
inactive: all other assays above

NS(=O)(=O)c1ccc(Cl)c(S(N)(=O)=O)c1
not listed: [1] | [17] | [19] | [20]
inactive: all other assays above

O=C(O)CCNC(=O)c1ccccc1
not listed: [1] | [2] | [11] | [19] | [20]
inactive: all other assays above

CCS(=O)(=O)CCn1c([N+](=O)[O-])cnc1C
not listed: [7] | [15] | [17]
inactive: all other assays above

Cc1cc(C)cc([N+](=O)[O-])c1
not listed: [7] | [15] | [19]
inactive: all other assays above

C=COCCOCCOC=C
not listed: [20]
inactive: all other assays above

CCCCC[Si](OCC)(OCC)OCC
not listed: [1] | [7] | [15] | [19]
inactive: all other assays above

O=C(O)c1ccc(OCCN2CCCCC2)cc1
not listed: [15] | [18] | [19] | [20]
inactive: all other assays above

O=[Si]=O
not listed: [18] | [19] | [20]
inactive: all other assays above

OC[C@@H](O)[C@H](O)[C@@H](O)[C@@H](O)CO
not listed: [11] | [18] | [19] | [20]
inactive: all other assays above

O=C(O)c1ccccc1C(=O)Nc1ccc(S(=O)(=O)Nc2nccs2)cc1
not listed: [6] | [20]
inactive: all other assays above
